In PubChem BioAssay:
For part of these data: Entries with a potency or affinity are not part of this list. Active and inactive are the calls of the source.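 How the source made its calls, unless noted: active means primary screen inhibitor hit that blocks the TRPC4 channel at some tested dose, yielding a dose curve; inactive means the rest.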

Key:
[1] = test system: TRPC4 beta (transient receptor potential cation channel C4), mouse; test: TRPC4 cation channel opening, retest – cell-based, Fluo4 calcium, HEK293 TRPC4beta/mu-opioid, duplicates, 10 µM, confirmation (AID 2426;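 active means fluorescence ratio normalized to control raised more than 50% in primary screen plus both repeat runs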); settings: Fluo4 calcium fluorescence, at 10 µM; stronger effect = higher value
[2] = test system: transient receptor potential cation channel C4 beta (TRPC4), mouse; test: TRPC4 cation channel opening, second retest – cell-based, second round, Fluo4, HEK293 TRPC4beta/mu-opioid, 1 µM, confirmation (AID 2461;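 active means primary screen active and over 50% activation in each of two duplicate runs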); settings: Fluo4 calcium fluorescence, at 1 µM; stronger effect = higher value
[3] = test system: TRPC4 (transient receptor potential cation channel C4 beta), mouse; test: potentiation of DAMGO EC20 TRPC4 response – cell-based, second round, Fluo-4, HEK293 TRPC4beta/mu-opioid, 1 µM, confirmation (AID 2554;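 active means primary screen hit whose fluorescence ratio, in both repeats, exceeds the weak agonist control mean by 3 SD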); settings: DAMGO EC20, Fluo-4 calcium flux, at 1 µM; stronger effect = higher value
[4] = test system: TRPC4 beta (transient receptor potential cation channel C4), mouse; test: potentiation of DAMGO EC20 TRPC4 response – cell-based, Fluo-4, HEK293 TRPC4beta/mu-opioid, confirmation (AID 2555;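 active means primary screen hit whose calcium fluorescence ratio, in both repeats, exceeds the weak agonist control mean by 3 SD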); settings: DAMGO EC20, Fluo-4 calcium flux, at 10 µM; stronger effect = higher value
[5] = target: Short transient receptor potential channel 4 (Mus musculus) (UniProt Q9QUQ5); test: blockers of DAMGO-evoked TRPC4 calcium flux – cell-based, Fluo4, HEK293 TRPC4beta/mu-opioid, confirmation (AID 2636;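 active means calcium signal cut by more than 3 SD below the full-agonist control yet still positive, in both repeats and the earlier primary screen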); settings: at 10 µM; stronger effect = higher value
Chain of Short transient receptor potential channel 4 (Mus musculus) (Q9QUQ5 whole entry, looked up): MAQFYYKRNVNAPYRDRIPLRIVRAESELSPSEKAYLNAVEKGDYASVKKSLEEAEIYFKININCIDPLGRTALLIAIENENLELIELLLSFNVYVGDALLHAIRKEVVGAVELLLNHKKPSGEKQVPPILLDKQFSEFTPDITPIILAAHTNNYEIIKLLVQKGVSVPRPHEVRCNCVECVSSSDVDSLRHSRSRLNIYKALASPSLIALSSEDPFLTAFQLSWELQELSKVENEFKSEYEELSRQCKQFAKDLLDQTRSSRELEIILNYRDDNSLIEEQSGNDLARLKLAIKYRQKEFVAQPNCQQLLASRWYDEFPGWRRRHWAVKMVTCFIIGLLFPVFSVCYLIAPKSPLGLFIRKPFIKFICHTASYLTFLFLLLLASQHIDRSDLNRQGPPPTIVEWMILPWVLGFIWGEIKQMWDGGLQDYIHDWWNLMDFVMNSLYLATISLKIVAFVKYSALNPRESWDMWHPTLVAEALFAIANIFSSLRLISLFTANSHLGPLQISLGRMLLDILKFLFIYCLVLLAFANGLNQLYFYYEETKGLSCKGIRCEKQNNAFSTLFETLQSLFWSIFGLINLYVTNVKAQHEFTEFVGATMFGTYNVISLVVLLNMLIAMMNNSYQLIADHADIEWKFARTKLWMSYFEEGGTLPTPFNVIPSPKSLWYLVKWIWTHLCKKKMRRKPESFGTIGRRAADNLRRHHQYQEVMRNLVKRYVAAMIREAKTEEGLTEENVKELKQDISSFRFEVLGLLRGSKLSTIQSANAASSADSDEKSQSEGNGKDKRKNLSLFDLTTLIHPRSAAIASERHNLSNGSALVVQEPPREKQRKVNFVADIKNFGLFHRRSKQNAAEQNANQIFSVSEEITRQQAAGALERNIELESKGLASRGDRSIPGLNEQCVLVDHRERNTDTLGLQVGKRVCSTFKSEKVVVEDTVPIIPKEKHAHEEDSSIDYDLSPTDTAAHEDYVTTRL

[6] = target: Short transient receptor potential channel 4 (Mus musculus) (UniProt Q9QUQ5); test: blockers of DAMGO-evoked TRPC4 calcium flux – cell-based, second round, Fluo4, HEK293 TRPC4beta/mu-opioid, 1 µM, confirmation (AID 2637;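 active means calcium signal ratio cut to more than 3 SD under the fully stimulated control mean yet still positive, in both repeats and the primary screen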;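 on inhibition: percent of integrated ratio relative to wells lacking test compound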); settings: at 1 µM; stronger effect = higher value
[7] = target: Short transient receptor potential channel 4 (Mus musculus) (UniProt Q9QUQ5); test: calcium entry via TRPC4 opening agents – cell-based, HEK293 TRPC4/mu-opioid, Fluo-4 calcium, dose response (AID 434937;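 active means primary screen activator hit with a dose response curve and TRPC4 channel activation at any tested dose; inactive means no activation, no dose response, or not a primary hit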)
[8] = target: Short transient receptor potential channel 4 (Mus musculus) (UniProt Q9QUQ5); test: potentiation of DAMGO-evoked TRPC4 calcium signal – cell-based, HEK293 TRPC4/mu-opioid, Fluo-4 calcium, EC20 DAMGO, dose response (AID 434941;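 active means earlier screen potentiator hit that boosts the TRPC4 ion channel at some dose, with a dose response; inactive means no potentiation, no dose response, or not a prior hit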;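 further: calcium entry triggered by an EC20 dose of DAMGO at the co-expressed mu-opioid receptor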)
[9] = target: Short transient receptor potential channel 4 (Mus musculus) (UniProt Q9QUQ5); test: block of DAMGO-driven TRPC4 calcium entry – cell-based, HEK293 TRPC4/mu-opioid, Fluo-4 calcium, dose response (AID 434942)
[10] = target: Short transient receptor potential channel 6 (Mus musculus) (UniProt Q61143); test: TRPC6 blockade by TRPC4 inhibitor hits – cell-based, HEK293, membrane potential dye, duplicate, selectivity assay for TRPC4 inhibitor project, confirmation (AID 434948;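 active means active in primary screen and both duplicates, each dropping signal beyond three positive-control SD with fluorescence still positive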); settings: HEK293 TRPC6, membrane potential dye fluorescence, at 10 µM, stimulated with maximal-effect acetylcholine; stronger effect = higher value
Chain of Short transient receptor potential channel 6 (Mus musculus) (Q61143 whole entry, looked up): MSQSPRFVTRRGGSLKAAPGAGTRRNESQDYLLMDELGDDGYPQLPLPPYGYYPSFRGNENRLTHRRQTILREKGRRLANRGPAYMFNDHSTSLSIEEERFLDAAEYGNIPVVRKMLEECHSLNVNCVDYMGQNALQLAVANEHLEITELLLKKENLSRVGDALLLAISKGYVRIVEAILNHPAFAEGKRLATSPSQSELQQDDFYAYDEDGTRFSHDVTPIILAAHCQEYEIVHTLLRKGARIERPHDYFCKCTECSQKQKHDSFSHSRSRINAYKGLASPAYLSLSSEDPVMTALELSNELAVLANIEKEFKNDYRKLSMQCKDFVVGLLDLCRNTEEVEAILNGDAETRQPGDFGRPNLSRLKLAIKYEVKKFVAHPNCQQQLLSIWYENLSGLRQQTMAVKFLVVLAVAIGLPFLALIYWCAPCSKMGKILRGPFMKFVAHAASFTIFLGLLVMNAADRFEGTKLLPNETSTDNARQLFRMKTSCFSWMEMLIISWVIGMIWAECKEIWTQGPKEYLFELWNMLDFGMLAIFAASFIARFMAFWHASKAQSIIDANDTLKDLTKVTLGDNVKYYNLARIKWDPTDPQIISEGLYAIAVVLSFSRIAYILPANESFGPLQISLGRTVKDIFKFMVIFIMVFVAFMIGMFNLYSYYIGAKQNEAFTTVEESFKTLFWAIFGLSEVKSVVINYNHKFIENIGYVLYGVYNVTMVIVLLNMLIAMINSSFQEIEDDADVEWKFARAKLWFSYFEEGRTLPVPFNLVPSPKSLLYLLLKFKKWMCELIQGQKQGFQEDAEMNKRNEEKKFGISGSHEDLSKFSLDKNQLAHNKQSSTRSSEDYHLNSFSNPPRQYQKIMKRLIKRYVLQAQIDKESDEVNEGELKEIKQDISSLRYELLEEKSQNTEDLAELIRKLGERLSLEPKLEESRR

[11] = target: Short transient receptor potential channel 6 (Mus musculus) (UniProt Q61143); test: TRPC6 opening by TRPC4 activator hits – cell-based, HEK293, membrane potential dye, duplicate, selectivity assay for TRPC4 activator project, confirmation (AID 434950;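 active means membrane potential signal rise above negative control mean plus 3 SD in both duplicates, also active in the earlier TRPC4 screen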); settings: HEK293 TRPC6, membrane potential fluorescence, at 10 µM; activation: stronger effect = higher value; outcome: activation
[12] = target: Short transient receptor potential channel 6 (Mus musculus) (UniProt Q61143); test: positive modulators of mouse TRPC6 channel – HEK293 cells, membrane potential dye, duplicate, selectivity assay for TRPC4 potentiator project, confirmation (AID 434952;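 active means compound raising the membrane signal above positive-control mean plus 3 SD in both repeats, and a primary screen hit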); settings: HEK293 TRPC6, membrane potential dye fluorescence, at 10 µM, maximal acetylcholine added after compound; stronger effect = higher value
[13] = target: Short transient receptor potential channel 4 (Mus musculus) (UniProt Q9QUQ5); test: calcium flux activators in TRPC4/5HT1a cells, counter-screen for TRPC4 activator project, cell-based, second counter screen, HEK293 TRPC4/5HT1a, Fluo-4 (AID 434977;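 active means calcium signal rise above buffer-control mean plus 5 SD in both duplicates, and also a hit in the primary screen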); settings: Fluo-4 calcium flux, at 10 µM; stronger effect = higher value
[14] = serotonin-gated TRPC4 signal block – cell-based, second counter screen, HEK293 TRPC4/5HT1a, Fluo-4, counter-screen for TRPC4 inhibitor project, confirmation (AID 434978;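 active means primary screen active whose calcium signal fell more than 3 SD beyond the full-serotonin control mean in both duplicate plates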;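 on outcome: serotonin given first at submaximal then at maximal dose after compound preincubation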); settings: Fluo-4 calcium flux, at 10 µM, serotonin added to trigger calcium flux; stronger effect = higher value
[15] = test system: TRPC4 (mouse), co-expressed with 5HT1a in HEK293; test: enhancement of serotonin-evoked TRPC4 response – cell-based, second counter screen, HEK293 TRPC4/5HT1a, Fluo-4, counter-screen for TRPC4 potentiator project, confirmation (AID 434979;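 active means signal rise over 3 SD above mean of control wells given weak agonist, in both repeats and first screen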); settings: Fluo-4 calcium flux, at 10 µM, serotonin added at its EC20 dose; stronger effect = higher value
[16] = nonspecific calcium rise without TRPC4 – cell-based, HEK293 mu-opioid receptor line, counter-screen for TRPC4 activator project, confirmation (AID 449723;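 active means hit in primary screen, with calcium signal over 5 SD above buffer well mean in both duplicates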;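 further: counter screen cells carry the mu-opioid receptor alone and lack TRPC4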); settings: HEK293 mu-opioid cells, Fluo-4 calcium fluorescence, at 10 µM; stronger effect = higher value
[17] = nonspecific potentiation of DAMGO calcium response – cell-based, HEK293 mu-opioid receptor line, counter-screen for TRPC4 allosteric potentiator project, confirmation (AID 449724;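 active means calcium signal rise more than 3 SD above the low-dose agonist control mean, in both duplicate plates and the primary screen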); settings: HEK293 mu-opioid receptor cells, Fluo-4 calcium flux, at 10 µM, compound added before EC20 DAMGO stimulus; stronger effect = higher value

COc1ccccc1N1CCN(c2ncc(C(=O)N3CCN(c4cccc(Cl)c4)CC3)c3ccccc23)CC1
active: potentiation [15] 13.4%
inactive: outcome [1] | outcome [2] | outcome [3] | outcome [4] | outcome [5] | outcome [6] | outcome [7] | outcome [8] | outcome [9] | outcome [10] | outcome [11] | outcome [12] | outcome [13] | outcome [14] | outcome [16] | outcome [17]

O=C(CSCc1cccc(Cl)c1)N1CCN(Cc2ccc3c(c2)OCO3)CC1
inactive: outcome [1] | outcome [2] | outcome [3] | outcome [4] | outcome [5] | outcome [6] | outcome [7] | outcome [8] | outcome [9] | outcome [10] | outcome [11] | outcome [12] | outcome [13] | outcome [14] | outcome [15] | outcome [16] | outcome [17]

CCCn1c(NCc2cc(OC)ccc2OC)nc2ccccc21
inactive: outcome [1] | outcome [2] | outcome [3] | outcome [4] | outcome [5] | outcome [6] | outcome [7] | outcome [8] | outcome [9] | outcome [10] | outcome [11] | outcome [12] | outcome [13] | outcome [14] | outcome [15] | outcome [16] | outcome [17]

CC1=C(C(=O)NCCN2CCN(C)CC2)C2(CCC(C)CC2)OC1=O (stereo not given)
inactive: outcome [1] | outcome [2] | outcome [3] | outcome [4] | outcome [5] | outcome [6] | outcome [7] | outcome [8] | outcome [9] | outcome [10] | outcome [11] | outcome [12] | outcome [13] | outcome [14] | outcome [15] | outcome [16] | outcome [17]

O=[N+]([O-])c1ccc2c(c1)C=C1CCCCC1(N1CCCC1)O2 (stereo not given)
inactive: outcome [1] | outcome [2] | outcome [3] | outcome [4] | outcome [5] | outcome [6] | outcome [7] | outcome [8] | outcome [9] | outcome [10] | outcome [11] | outcome [12] | outcome [13] | outcome [14] | outcome [15] | outcome [16] | outcome [17]

O=C1CCCC(=O)N1c1ccc(N2CCN(c3ccc([N+](=O)[O-])cc3)CC2)c([N+](=O)[O-])c1
active: potentiation [4] 11% | potentiation [15] 14.9%
inactive: outcome [1] | outcome [2] | outcome [3] | outcome [5] | outcome [6] | outcome [7] | outcome [8] | outcome [9] | outcome [10] | outcome [11] | outcome [12] | outcome [13] | outcome [14] | outcome [16] | outcome [17]

CC(=O)C1=C(O)C(=O)N(Cc2ccco2)C1c1ccc2c(c1)OCO2 (stereo not given)
active: inhibition [5] 94% | inhibition [6] 47%
inactive: outcome [1] | outcome [2] | outcome [3] | outcome [4] | outcome [7] | outcome [8] | outcome [9] | outcome [10] | outcome [11] | outcome [12] | outcome [13] | outcome [14] | outcome [15] | outcome [16] | outcome [17]

CCOC(=O)c1c(NC(NC(C)=O)C(Cl)(Cl)Cl)sc2c1CCCC2 (stereo not given)
active: potentiation [15] 7.17%
inactive: outcome [1] | outcome [2] | outcome [3] | outcome [4] | outcome [5] | outcome [6] | outcome [7] | outcome [8] | outcome [9] | outcome [10] | outcome [11] | outcome [12] | outcome [13] | outcome [14] | outcome [16] | outcome [17]

N=c1c2c(n(Cc3ccc(Br)cc3)c3c1CCC3)CCCC2
inactive: outcome [1] | outcome [2] | outcome [3] | outcome [4] | outcome [5] | outcome [6] | outcome [7] | outcome [8] | outcome [9] | outcome [10] | outcome [11] | outcome [12] | outcome [13] | outcome [14] | outcome [15] | outcome [16] | outcome [17]

CC(C)(C)C(=O)NCCCc1nc2ccccc2n1CCCOc1ccc(Cl)cc1
inactive: outcome [1] | outcome [2] | outcome [3] | outcome [4] | outcome [5] | outcome [6] | outcome [7] | outcome [8] | outcome [9] | outcome [10] | outcome [11] | outcome [12] | outcome [13] | outcome [14] | outcome [15] | outcome [16] | outcome [17]

FC(F)(F)COc1nc(N2CCCCC2)nc(N2CCNCC2)n1
inactive: outcome [1] | outcome [2] | outcome [3] | outcome [4] | outcome [5] | outcome [6] | outcome [7] | outcome [8] | outcome [9] | outcome [10] | outcome [11] | outcome [12] | outcome [13] | outcome [14] | outcome [15] | outcome [16] | outcome [17]

O=C(COC(=O)c1cc2c(s1)CCCCC2)NC1CCS(=O)(=O)C1 (stereo not given)
inactive: outcome [1] | outcome [2] | outcome [3] | outcome [4] | outcome [5] | outcome [6] | outcome [7] | outcome [8] | outcome [9] | outcome [10] | outcome [11] | outcome [12] | outcome [13] | outcome [14] | outcome [15] | outcome [16] | outcome [17]

O=[N+]([O-])c1cc([N+](=O)[O-])c2oc(-c3ccccc3)c(Br)c2c1O
inactive: outcome [1] | outcome [2] | outcome [3] | outcome [4] | outcome [5] | outcome [6] | outcome [7] | outcome [8] | outcome [9] | outcome [10] | outcome [11] | outcome [12] | outcome [13] | outcome [14] | outcome [15] | outcome [16] | outcome [17]

COC(=O)c1ccc(/C=N/N2CCN(Cc3ccc(C)cc3C)CC2)cc1
active: potentiation [3] 6% | potentiation [4] 22% | potentiation [15] 28.6%
inactive: outcome [1] | outcome [2] | outcome [5] | outcome [6] | outcome [7] | outcome [8] | outcome [9] | outcome [10] | outcome [11] | outcome [12] | outcome [13] | outcome [14] | outcome [16] | outcome [17]

O=C(COc1ccc(Br)cc1Cl)c1ccc[nH]1
active: inhibition [5] 89% | inhibition [14] 43.7%
inactive: outcome [1] | outcome [2] | outcome [3] | outcome [4] | outcome [6] | outcome [7] | outcome [8] | outcome [9] | outcome [10] | outcome [11] | outcome [12] | outcome [13] | outcome [15] | outcome [16] | outcome [17]
